93 compounds from PubChem BioAssay AID2716 (Broad Institute, 2010) can be followed below.

The structures appear in SMILES notation. The whole screen tested about 320,000 compounds, of which about 3,300 (1%) were called active. For the sample, actives were picked, then their nearest neighbours and some compounds at random. A number with no mark means an inactive call.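 How the source made its calls: active means every valid replicate shows activation above 250% relative to neutral control wells; inactive means the rest, any valid replicate at or below 250%.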

This experiment in a line: yeast Mot1-301 growth rescue at high temperature, primary screen, SUMOylation pathway inhibitor project, S. cerevisiae, ATP luminescence, 38.5C (AID 2716).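 Further: OY570 slx delta 5 strain wells were the positive control but not used for scaling.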 Conditions: S. cerevisiae Mot1-301 growth rescue, at 18.8 µM, stronger effect = higher value, percent above DMSO median, 100 means doubled.
Take `CCOc1ccc(S(=O)(=O)NCCC(=O)N2CCCCCCC2)cc1`: the growth rescue is 10%.
With `Cc1ccc(S(=O)(=O)n2cnc3ccccc32)c(C)c1`, the growth rescue was -12.4%.
In the case of `O=c1c2ccccc2nc(CSc2nnnn2-c2ccccc2)n1-c1ccccc1`, the growth rescue is 1010% (active).
The result for `COc1ccc(C(=O)COC(=O)Cn2cnc3c2c(=O)n(C)c(=O)n3C)c(OC)c1` reads -7.8%.
As to `COC(=O)c1cccc(N(C(=O)CNC(=O)c2cccs2)C(C(=O)NCC2CCCO2)c2ccc(OC)c(OC)c2)c1` (stereo not drawn), the growth rescue is -4.04%.
In the case of `CCn1c(SCC(=O)N/N=C/c2ccccc2OCC(=O)O)nnc1-c1ccc(C(C)(C)C)cc1` it was 746% (active); in that of `Cc1cc(Br)ccc1NC(=O)c1sc2ncn(CC(=O)N3CCN(c4ccccn4)CC3)c(=O)c2c1C`, -24.4%.
The result for `CC1CC(C)CN(c2ccc(S(=O)(=O)N3CCOCC3)cc2)C1` (stereo not drawn) reads 18.2%; that for `CC1CCN(C(=S)NC2CC3CCC2C3)CC1` (stereo not drawn), 8.2%; that for `CCCC[C@H]1COCCS(=O)(=O)N1Cc1cccc(Cl)c1`, -7.4%.
`COc1cc(/C=N/O)cc(Br)c1OCc1cccc(Cl)c1`: the growth rescue was -7.89%.
Turning to `CCN1CCCC1CNC(=O)Cn1cnc2ccc(S(=O)(=O)N3CCC(C)CC3)cc2c1=O` (stereo not drawn), the growth rescue is 572% (active).
Consider `CCN(CCn1cccn1)C(=O)CC1C(=O)NCCN1Cc1cccc(OC)c1OC` (stereo not drawn), for which the growth rescue is -10.6%.
Turning to `O=C(COC(=O)c1ccccc1O)NCc1ccco1`, the growth rescue is 0.0433%.
As to `Cc1nn(CCOc2ccccc2)c(=O)n1-c1ccccc1F`, the growth rescue was 1160% (active).
`Cc1cc(NC(=O)CSCC(=O)NC(C)c2ccccc2)no1` (stereo not drawn): the growth rescue was 4.77%.
With `CC(=O)N(c1ccc2oc(=O)sc2c1)S(=O)(=O)c1ccc(C)cc1`, the growth rescue is 1.25%.
In the case of `CCCCc1cc(=O)oc2cc(C)cc(OCc3nn[nH]n3)c12`, the growth rescue was 64.1%.
For `Cc1ccc(NC(=O)Nc2cccc(C(F)(F)F)c2)nc1`, the growth rescue was 471% (active).
As for `C/C(CC(O)(/C=N/O)c1ccccc1)=N\O` (stereo not drawn), the growth rescue was 0.714%.
For `CCC(=O)Nc1ccc(C(=O)CSc2nnc(CNc3ccc(Cl)cc3)o2)cc1OC`, the growth rescue was -12.4%.
In the case of `CC(C)(C)Oc1ccccc1Nc1nc(NCCO)nc(N2CCCC2)n1` it was 8.32%; in that of `CCCCc1nc2cc(C(=O)NCCc3cnn(C)c3)ccc2o1`, 249%.
For `CCOC(=O)c1cc(-c2ccccc2C)n(Cc2cc(C)no2)n1`, the growth rescue is -17.1%.
In the case of `Cc1c(Cl)c([N+](=O)[O-])nn1CCCC(=O)NC(C)c1ccccc1` (stereo not drawn) it was 3.65%.
Turning to `NC(=O)c1nnsc1-c1ccc(-c2snnc2C(N)=O)cc1`, the growth rescue is 18.5%.
For `Cc1ccc2[nH]c(=O)c(CC(=O)O)c(-c3ccccc3)c2c1`, the growth rescue is -1.66%.
Regarding `Cc1c(Cl)cccc1NC(=O)CCC(=O)N/N=C/c1ccco1`, the growth rescue was 2.23%.
On to `COc1ccccc1CNC(=O)[C@@H]1CCCN1C(=O)[C@@H]1Cc2ccccc2CN1C(=O)OC(C)(C)C`, for which the growth rescue is -1.52%.
In the case of `Cc1ccc(Nc2cc(C)nc3c(C)ccc([N+](=O)[O-])c23)cc1` it was 888% (active); in that of `Nc1c(-c2cccc(Cl)c2)cnn1-c1cccc([N+](=O)[O-])c1`, 0.816%.
Regarding `CC(C)(C)c1nnc(N/N=C/c2ccc(O)cc2)n(N)c1=O`, the growth rescue was -10.1%.
In the case of `COc1ccccc1CCNC(=O)C(=O)NCCC1CCCCN1S(=O)(=O)c1cccs1` (stereo not drawn) it was -12.1%.
For `O=C(c1cc(Cl)cc(Cl)c1)N1CCC(=O)N(C(COCc2ccccc2)Cc2ccccc2)CC1` (stereo not drawn), the growth rescue was -7.87%.
In the case of `CCCCN(C(=O)c1nn(C)c(=O)c2ccccc12)c1c(N)n(CCC)c(=O)[nH]c1=O` it was -14.8%.
For `O=C(COc1ccc2c3c(c(=O)oc2c1)CCC3)NC1CCCCC1`, the growth rescue is 5.16%.
With `CCc1ccc(C(=O)COC(=O)c2ccco2)cc1`, the growth rescue was 2.04%.
In the case of `O=C(OCC(=O)N1CCc2ccccc21)C1CCCN1S(=O)(=O)c1ccc(Cl)cc1` (stereo not drawn) it was 4.88%; in that of `COc1cc(CO)ccc1OCC(=O)Nc1cccc2ccccc12`, 314% (active); in that of `Cc1cn(C2C=CC(CO)O2)c(=O)[nH]c1=O` (stereo not drawn), -3.98%.
With `CC1(C)SC2C(NC(=O)COc3ccccc3)C(=O)N2C1C(=O)O` (stereo not drawn), the growth rescue is 3.56%.
Regarding `Cc1cc(C(=O)N/N=C\C(Br)=C\c2ccccc2)c(C)o1`, the growth rescue was 558% (active).
Regarding `COc1ccc(Cl)cc1-n1c(C)cc(C(=O)OCC(=O)N2CC(=O)Nc3ccccc32)c1C`, the growth rescue is -14.8%.
Consider `O=C(NCCN1CCOCC1)c1cccc(S(=O)(=O)Nc2ccc(F)cc2)c1`, for which the growth rescue is 18.1%.
In the case of `Cc1cccc(-[n+]2c(-c3cccc(Br)c3)[nH]c3nc4ccccc4nc32)c1` it was 655% (active); in that of `CC(=O)c1ccc(N2CCN(C(=O)c3ccc4nc[nH]c4c3)CC2)cc1`, 10.1%; in that of `O=C(c1ccc(F)cc1)n1c(=S)nc2ccccn21`, -34.1%.
With `Cc1cccc(C)c1NC(=O)CN(C)C(=O)CCC(=O)c1ccccc1`, the growth rescue was -17.7%.
`O=C(NCc1ccccc1Cl)C(=O)NCC1CCCN1S(=O)(=O)c1cccs1` (stereo not drawn): the growth rescue is 454% (active).
As for `O=C(Oc1ccc(Br)cc1)c1cccnc1`, the growth rescue is 1.84%.
In the case of `COc1cccc(OC)c1C(=O)Nc1ccc2c(c1)n(C)c(=O)n2C` it was 676% (active); in that of `CCNC(=O)CC1C(=O)N(c2ccc(F)cc2)C(=O)N1Cc1cccs1` (stereo not drawn), -6.29%; in that of `COc1ccc(N(C)S(=O)(=O)c2cccc3nsnc23)cc1`, -12.6%.
The result for `C=Cc1ccc(C(=O)N2CCCC(CCC(=O)N3CCN(c4ccccn4)CC3)C2)cc1` (stereo not drawn) reads -28.8%; that for `N#CC1=C(N)OC2=C(C(=O)CCC2)C1C1CC=CCC1` (stereo not drawn), 435% (active).
In the case of `COC(=O)c1ccc(COc2cc([N+](=O)[O-])cc3cccnc23)cc1` it was -14.7%.
Take `COc1cccc(N(CC(=O)NCc2ccccc2)C(=O)CCC(=O)Nc2nccs2)c1`: the growth rescue is -6.15%.
With `COc1ccc(NC(=O)COC(=O)Cn2c(C)nc3ccccc32)cc1OC`, the growth rescue is -5.7%.
The result for `COC(=O)/C=C\C(=O)Nc1cccc([N+](=O)[O-])c1` reads 362% (active); that for `CCS(=O)(=O)N1CCCC(C(=O)NCCCN(C)Cc2ccccc2)C1` (stereo not drawn), 2.83%.
`CCc1ccc(S(=O)(=O)N/N=C\c2ccc([N+](=O)[O-])o2)cc1`: the growth rescue is -9.87%.
In the case of `CCOc1ccc(C(=O)Nc2cccc(SC)c2)cc1` it was -2.04%; in that of `Cc1cccc(C(=O)N[C@H](C(=O)NCc2cccs2)C(C)C)c1`, 14.3%; in that of `N#CC1=C(N)Oc2n[nH]c(CSc3ccccc3)c2C12C(=O)Nc1ccccc12` (stereo not drawn), 564% (active).
Consider `Cc1ccc(CSCC(=O)N(C)CC(=O)Nc2cccc(F)c2)cc1`, for which the growth rescue is -8.64%.
With `CC1(C)Cc2c(sc(NC(=O)C(=O)NCC3CCCO3)c2C(=O)O)CO1` (stereo not drawn), the growth rescue was -46.3%.
`Cc1ccc(C)c(OCCC(=O)OCC(=O)c2ccc3c(c2)NC(=O)CO3)c1`: the growth rescue is 0.132%.
With `CCCNC(=O)CCn1cc(-c2ccc(OC)cc2)nc1CCN`, the growth rescue was -5.76%.
The result for `COC(=O)CCCC1=CC2=CC(=O)C(C)(OC(=O)c3cccs3)C(=O)C2=CN1CC(C)C` (stereo not drawn) reads 13.6%; that for `N#C/C(=C(\O)CCl)c1nnc2n1CCCCC2`, 10%; that for `Cc1ccc(C)c(S(=O)(=O)n2cnc3ccccc32)c1`, 439% (active).
As to `CCOC(=O)C(NC(C)=O)C(=O)Nc1ccc(OC)cc1` (stereo not drawn), the growth rescue is 5.5%.
In the case of `O=C(Nc1ccccc1N1CCCC1)c1ccc2ccccc2c1` it was -24.5%; in that of `Cc1ccccc1N1CCN(CC(=O)NCc2ccc(Cl)cc2)CC1`, 22%.
In the case of `O=[N+]([O-])/C=C/c1ccc2c(ccn2Cc2ccccc2)c1` it was 436% (active).
In the case of `CCN1CCCC1CNC(=O)c1cc2c(=O)n(C)c3ccccc3c2n1C` (stereo not drawn) it was -15.2%; in that of `COc1ccc(N2CCN(C(=O)c3ccccc3NC(=O)C3=C(C)OCCS3)CC2)cc1`, 46.6%; in that of `CCOc1ccc2nc(N(CCCN(C)C)C(=O)c3ccc(C(=O)c4ccccc4)cc3)sc2c1`, 1.2%.
Consider `CSc1nc2ccc(NC(=O)c3c(F)cccc3F)cc2s1`, for which the growth rescue is 423% (active).
In the case of `CN(C)C(=O)c1coc2nc3ccccc3nc12`, the growth rescue was 924% (active).
For `COC(=O)C1[C@H]2SC(C)(C)C(C(=O)OC)N2C(=O)N1Cc1nc2ccccc2s1` (stereo partly drawn), the growth rescue was -13.8%.
In the case of `CC(C)Oc1ccc(Oc2ccc(C(F)(F)F)cn2)cc1` it was 21.9%.
The result for `O=C(c1ccccc1)N1CCN(C(=O)c2cc3nc(-c4ccccc4)cc(C(F)(F)F)n3n2)CC1` reads -13.8%; that for `C=CCC(NCCCO)c1cccc(OC)c1OC` (stereo not drawn), 1100% (active).
Turning to `CC(C)Cc1nc(Cl)c(C#N)c2c1CCC2`, the growth rescue is -9.85%.
For the compound `Cc1nn(Cc2ccccc2)c(C)c1NS(=O)(=O)c1ccccc1`, the growth rescue is 0.754%.
As to `Cc1cccn2c(=O)c3cc(C(=O)NCCN4CCOCC4)c(=N)n(Cc4cccnc4)c3nc12`, the growth rescue was -5.56%.
Turning to `O=C(Nc1cccc(F)c1)NC1CCCCCCC1`, the growth rescue was 2.77%.
Turning to `CC(C)CCNC(=O)c1cccnc1Sc1ccccc1`, the growth rescue is 2.14%.
Regarding `CCc1nc2ccccc2c(C(=O)NCc2ccc(OC)cc2)c1C`, the growth rescue was -10.8%.
As for `O=C1CCC/C(=N\NC(=O)NC2CCCCC2)C1`, the growth rescue is -14.5%.
In the case of `CN(CC(=O)NCc1cccnc1)S(=O)(=O)c1cc(Cl)ccc1Cl` it was 249%; in that of `O=C(CCc1ccccc1)NNC(=O)c1ccc(Br)cc1`, 631% (active).
